Results on twelve compounds are retold here after PubChem BioAssay (NCATS).

Records with an inconclusive call do not appear. A number with no mark means an inactive call. Calls of active or inactive are those of the source. Calls follow the shape of the dose curve; as a rule, active = well fitted inhibition curve with a large enough effect; inconclusive = small, poorly fitted or top-dose-only effect; inactive = no such curve, though single readings can be large or run the other way.
Potency is read from the fitted curve at half-maximal effect.

The experiment is described as follows: S16 Schwann cell PMP22 intronic element firefly luciferase assay (AID 624032). Also: nearly all actives have a fitted effect of over 30% in size. Conditions: S16 rat Schwann cells, PMP22 element FLuc, 24 h; series mostly up to 57.5 µM; activity change, negative = inhibition: at the top concentration. In outline:
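Luciferase reporter of PMP22 intronic-element expression in stably transfected S16 rat Schwann cells, read by ONE-Glo luminescence after 24 h compound exposure at 37 C. Activity scaled between DMSO (0%) and positive-control PTC124; concentration-effect curves quality-classified.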
Turning to `C#C[C@]1(O)CC[C@H]2[C@@H]3CCC4=CCCC[C@@H]4[C@H]3C(=C)C[C@@]21CC`, the “activity change, negative = inhibition” value is -54.6%.
In the case of `O=C(Nc1ccc(Br)cc1)c1cc(Br)c(Br)s1`, the “activity change, negative = inhibition” value is 105%.
The same measure, in the same setting: the figure for `CCCCC/C=C\C/C=C\CCCCCCCC(=O)O` is -10%.
`C=C1C(=CC=C2CCC[C@@]3(C)[C@@H]2CC[C@H]3[C@H](C)CCCC(C)C)C[C@@H](O)C[C@@H]1O`: the Potency is 0.0287 µM (active).
`Cc1ccccc1OCC(O)CNCCOc1ccc(C(N)=O)cc1` (configuration not stated): the “activity change, negative = inhibition” value was 22.9%.
On the same count and under the same terms, then `C=CCSSSCC=C`, with -29.2%.
As for `CC(=O)Oc1cc(C)c(OC(C)=O)c2ccccc12`, the Potency is 28.7 µM (active).
As for `COCC(=O)Nc1cc(Sc2ccccc2)ccc1N=C(NC(=O)OC)NC(=O)OC`, the “activity change, negative = inhibition” value was 14.9%.
Take `CCN(CC)CCOc1ccc(-c2nc3cc(Cl)ccc3s2)cc1`: the “activity change, negative = inhibition” value is 19.5%.
As for `CC[C@@]1(O)C(=O)OCc2c1cc1n(c2=O)Cc2cc3c([N+](=O)[O-])cccc3nc2-1`, the Potency was 0.203 µM (active).
Turning to `O=C(Nc1cccc(C(F)(F)F)c1)c1cc(Br)cc(Br)c1O`, the “activity change, negative = inhibition” value is 13.4%.
As for `CCCCCCCCCCCCCC[n+]1ccc(C)cc1`, the Potency is 2.56 µM (active).
